# Compound activity deposited in PubChem BioAssay by Fisher Drug Discovery Resource Center.
# hcGAS inh: inhibitors of human cGAS; recombinant h-cGAS, ATP depletion, Kinase-Glo luminescence; hit rate 0.081% among 290,000; inhibition, % at 12.5 µM; AID 1259398; Q8N884;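 also: 0% = vehicle reaction and 100% = reaction without DNA for no activity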
# Target sequence (Q8N884 whole entry, looked up): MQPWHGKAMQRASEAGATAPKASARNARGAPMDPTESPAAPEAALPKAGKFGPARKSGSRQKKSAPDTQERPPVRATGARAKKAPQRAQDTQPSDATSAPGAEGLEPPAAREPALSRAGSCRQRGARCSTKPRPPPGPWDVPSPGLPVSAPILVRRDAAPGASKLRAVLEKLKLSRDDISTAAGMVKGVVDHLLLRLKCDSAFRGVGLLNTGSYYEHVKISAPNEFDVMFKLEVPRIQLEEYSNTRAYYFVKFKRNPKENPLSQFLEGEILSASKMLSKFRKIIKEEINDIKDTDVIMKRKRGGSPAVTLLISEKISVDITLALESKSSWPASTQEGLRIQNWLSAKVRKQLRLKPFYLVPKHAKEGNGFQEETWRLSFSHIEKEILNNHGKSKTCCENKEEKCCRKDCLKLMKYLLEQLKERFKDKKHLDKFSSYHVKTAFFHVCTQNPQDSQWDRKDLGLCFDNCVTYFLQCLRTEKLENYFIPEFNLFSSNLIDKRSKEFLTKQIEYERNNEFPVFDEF
# mcGAS lum: mouse cGAS inhibition by luminescence; AID 1259399; inhibition, % at 12.5 µM; recombinant cGAS, Kinase-Glo ATP depletion luminescence; hit rate 0.15% among 160,000;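 also: 0% = negative control wells and 100% = reference inhibitor with no enzyme activity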
# NPYLR7 agonist: mosquito NPYLR7 agonism | HEK293T NPYLR7/Galpha15, GCaMP6s calcium fluorescence | activation, % at 10 µM | hit rate 0.15% among 270,000; in the data active = activation above about 40%;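 also: 0% = vehicle and 100% = reference agonist at the receptor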
# Active calls of the source: *; nt = not tested or not shown; ! = a repeat was not active. This is a sample that favours compounds with a hit; in the whole collection about 0.28% have one here. Rule as the data show it, unless noted: active = inhibition above about 40%; inactive = the rest.
SMILES,hcGAS inh,mcGAS lum,NPYLR7 agonist
COc1ccc(C(=O)N=c2sccn2Cc2cccc(C(=O)NC3CC3)c2)cc1OC,-16,nt,3
COC(=O)C1=C(C)NC(C)=C(C(=O)OCCN(C)C=O)C1c1cccc([N+](=O)[O-])c1 (centres undefined),-7,-6,-11
CC(Cn1ccnc1)NC(=O)c1ccccc1N(C)C(=O)c1cccs1 (centres undefined),-2,nt,5
Nc1ccc(/C=C/c2nc3ccccc3o2)cc1,-1,-2,2
CNc1nc2cnc(Nc3ccccc3)cc2n1CCOC,-4,-6,9
Oc1c(Br)cc(Br)cc1C=NC1CC1,53*,nt,9
COc1ccc(CN2CCN(Cc3cccn3-c3ncccn3)CC2CCO)c(F)c1 (centres undefined),1,nt,-5
CC(C)OC(=NCCN1CCCCC1)NC(=O)c1cccc(F)c1,-8,-7,1
O=C(O)C1CN(C(=O)C(c2ccccc2)c2ccccc2)CCN1 (centres undefined),-8,-16,6
CN(NC(=O)C1CC=CCC1C(=O)N1CCN(c2ccccn2)CC1)c1ccccc1 (centres undefined),-3,-6,-11
CN(C)CCc1cc2c(c3c1ccc1ccccc13)OCO2,70*,56*,2
CC1(C)CC[C@]2(C)CC[C@]3(C)C(=CCC4[C@@]5(C)CC[C@H](O)C(C)(C)C5CC[C@]43C)C2C1 (some centres undefined),-5,-3,nt
Cn1ccnc1C(O)(CC(=O)N1CCc2ccccc2C1)C(F)(F)F (centres undefined),-2,-4,1
CC1(C)OC2c3ccccc3OC3(C)CCC1CC23 (centres undefined),-5,nt,-5
O=C(C1CC2CCC1C2)N1CCCc2cc(F)c(F)cc21 (centres undefined),-7,nt,3
N#Cc1c(SCc2ccccc2C(F)(F)F)sc2c(O)cc(=O)[nH]c12,6,63*,-1
CCOC(=O)c1ccc(N=c2oc3cc(O)ccc3cc2-c2nc3ccccc3[nH]2)cc1,-3,-6,120*
Cc1nc(=O)c(-c2ccccc2)c(C)n1-c1ccccc1,-4,nt,-12
O=c1cc(-c2ccccc2)oc2c(O)c(O)ccc12,72*,nt,-1
CCOC(=O)COc1cc2c(-c3cc4ccccc4o3)cc(=O)oc2cc1C,-3,-6,0
COc1ccc2c(c1OC)C(=O)OC2CC(=O)c1ccc([N+](=O)[O-])cc1 (centres undefined),-4,58*,-6
CCC(CO)[n+]1c(C)cc(C=C2Sc3ccccc3N2Cc2ccccc2)cc1C (centres undefined),7,nt,150*
CCCC(=O)NC(c1cccc([N+](=O)[O-])c1)c1ccc2cccnc2c1O (centres undefined),-2,nt,0
O=C(Cc1csc(-n2cccc2)n1)NCCn1nc(-c2ccco2)ccc1=O,-6,nt,-2
CCOC(=O)c1[nH]c2c([N+](=O)[O-])cc(OCC)cc2c1CCN1C(=O)c2ccccc2C1=O,-2,69*,-7
SMILES,hcGAS inh,mcGAS lum,NPYLR7 agonist
CC(C)C(C(=O)O)N1C(=O)/C(=C/c2ccc(N(C)C)cc2)SC1=S (centres undefined),-3,-7,54*
CC(CC(=O)OCCc1cccs1)c1cccnc1 (centres undefined),-7,nt,-1
COc1ccc(-c2ccc(N)nc2)c(C)c1,-2,nt,21
Cc1ncc(-c2ccc(C)c3ncccc23)[nH]1,-3,-17,1
CC(=O)OCC(=O)N1CCC(=O)N(CCC#N)C[C@H]2COc3ccc(C)cc3[C@H]21,-9,-7,7
NS(=O)(=O)c1ccc(NC(NC(=O)c2ccco2)C(=O)c2ccc(Cl)cc2)cc1 (centres undefined),0,nt,45*
Cc1noc(C)c1S(=O)(=O)N1CCc2ccc(NC(=O)C3CCCO3)cc2C1 (centres undefined),3,nt,nt
CCN1C(=O)/C(=C/C=C2/Sc3ccccc3N2CC)SC1=Nc1ccccc1C,-3,-2,-4
CC(C)C(C(=O)O)n1c(O)c(C2=c3cc(Br)ccc3=NC2=O)sc1=S (centres undefined),-1,-1,-1
COCCN(Cc1ccc(C(C)(C)C)cc1)Cc1cccn1Cc1cccc(C)c1,1,-3,17
COc1ccc(CN2COc3ccc4c(c3C2)O/C(=C\c2ccncc2)C4=O)cc1OC,-2,7,33
O=c1oc2cc(O)ccc2cc1-c1nc2ccccc2s1,-2,-3,140*
O=C(NC1CCCCC1)C(=O)c1ccc(C2CCCCC2)cc1,-5,-7,-6
CCCCc1nn2c(N)c(C=C3C=CC(=O)C(OCC)=C3)c(=O)nc2s1,-2,nt,39
COC(=O)c1ccc(COC(=O)C(C)NC(=O)c2ccco2)o1 (centres undefined),-5,nt,10
CC(=NNc1ncnc2sc(C)c(C)c12)c1ccccn1,45*,nt,59*
COC(=O)C1C(C)=NC2=C(C(=O)CC(C)(C)C2)C1c1ccc(C)o1 (centres undefined),-6,-3,1
COc1ccc(NC(=O)CC(=O)N2Cc3ccccc3C2)c(OC)c1,-7,nt,7
O=c1[nH]c2c(Br)c(Br)c(Cl)cc2o1,-1,90*,-2
C=c1c(C#N)c2[nH]c(N)c(C#N)c(C)c-2/c1=C\c1ccc(C(=O)OC)cc1,-4,-1,7
COc1ccc(NCc2ccc(OC)c(Br)c2)cn1,-13,-9,86*
COc1ccc([N+](=O)[O-])cc1NC(=O)C1CCCC1,-10,-1,-1
COc1ccc(-c2cnn(CCC(N)=O)c2)c(C)c1,0,nt,47*
CCN1/C(=C\C(=C2\C(=O)N(C)C(=S)N2C)c2ccccc2)Sc2ccccc21,-2,nt,-2
COc1ccc(/C=C2\Oc3cc(OCC(N)=O)ccc3C2=O)cc1,-1,nt,3
SMILES,hcGAS inh,mcGAS lum,NPYLR7 agonist
CCN1C(=Cc2cc(C)[n+](CCO)c(C)c2)Sc2ccccc21,2,-1,46
Cc1ccc(CN(Cc2ccc3c(c2)OCO3)C(=O)CN(CC2CCCO2)C(=O)Nc2ccc(F)cc2F)o1 (centres undefined),-4,-3,12
COc1ccc(CN2COc3ccc4c(c3C2)O/C(=C\c2ccncc2)C4=O)cc1,-7,-6,23
CC1(C)CC(c2[nH]cnc2-c2ccccc2)CCO1 (centres undefined),2,nt,58*
CCCCc1ccc(C(=O)N(CC(=O)N(CCc2c[nH]c3ccccc23)Cc2ccc(C(F)(F)F)cc2)C(C)C)cc1,-2,-5,24
NC(=S)NN=C(C(=O)c1ccccn1)c1ccccn1,-7,nt,-3
CCc1nc(N=C(N)N)nc2cc(C)ccc12,4,nt,62*
CC(C)CN1C(=O)SC(Nc2ccccc2)C1=O (centres undefined),-8,-5,16
COc1ccc(/C=C2\Oc3c(ccc4c3CN(Cc3ccncc3)CO4)C2=O)cc1OC,-4,-9,83*
CCCc1cnc2c(c1SCc1cccc([N+](=O)[O-])c1)c(=O)n(C)c(=O)n2C,-9,-10,3
Cc1[nH]c(/C=C2\C(=O)Nc3ccccc32)c(C)c1CCC(=O)O,-1,nt,74*
NC(=S)N/N=c1\oc2cc(O)ccc2cc1-c1nc2ccccc2[nH]1,1,nt,67*
Cn1cncc1[C@@H]1C[C@H](NC(=O)c2ccccc2)C[C@H](C2CCCCC2)O1,-3,-13,15
COc1ccc2[nH]c3c(c2c1)CCN(C(=O)c1cccc(OC(C)=O)c1C)C3c1ccc(COC(C)=O)o1 (centres undefined),-5,4,-9
Cn1nnnc1SCc1cc2c(cc1Br)OCO2,66*,-2,0
C=C(C)Cn1c(C(=O)N2CCN(C(=O)CCC(=O)OCC)C(C)C2)cc2ccoc21 (centres undefined),-10,-7,57*
CCCN1CCN(Cn2nccc2-c2ccncc2)CC1,-4,nt,2
